Only some compounds are listed: those with a hit (about 2.1% of all), similar ones and a draw of the others.
aSyn yeast inh = inhibitors of alpha-synuclein toxicity in yeast | Potency, µM (titrated, usually from 46.1 µM), for the others: at the highest dose growth rescue (activation), most hits filed as activators | 370,000 tested, 0.14% active | AID 652106 | Yeast expressing alpha-synuclein, growth rescue, BacTiter-Glo, 24 h; also: % of control where 0% means no effect; nearly all actives have a fitted effect of over 65% in size
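Screening used galactose-induced yeast with toxic alpha-synuclein levels, exposed to compound for 24 hr at 30 deg C. Cell growth, read with BacTiter-Glo luminescence, gave the measured signal.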
Abeta rescue = compounds reversing amyloid beta toxicity in yeast; yeast expressing A-beta42, growth rescue, OD600, 48 h; response scale: 0% DMSO, 100% iron-clioquinol control; Potency, µM (titrated, usually from 46.1 µM), most hits filed as activators; AID 1347071; 410,000 tested, 0.063% active; also: nearly all actives have a fitted effect of over 55% in size
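Yeast growth medium received pinned compounds, then yeast cells expressing toxic A-beta were added; plates incubated at 30 C for 48 hr. Growth read as absorbance at 600 nm, normalized to DMSO and equimolar FeCl3 plus clioquinol controls.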
TDP43 rescue = TDP-43 toxicity inhibition in yeast; TDP-43 expressing yeast growth rescue, BacTiter-Glo, 24 h; Potency, µM (titrated, usually from 46.1 µM), for inactives: at the highest dose growth rescue (activation), most hits filed as activators; 410,000 tested, 1.8% active; also: % of control where 0% means no effect; nearly all actives have a fitted effect of over 50% in size
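Yeast expressing TDP-43 (pregrown in raffinose, seeded at OD600=0.02 in galactose medium) exposed to compounds 24 hr at 30 deg C. Growth read by BacTiter-Glo luminescence; rescue of toxicity appears as increased signal.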
FUS suppressor = rescues growth of FUS-expressing yeast; S. cerevisiae FUS-expressing, growth rescue, OD600, 24 h; Potency, µM (highest dose often 76.6 µM), usual class: activators; 390,000 tested, 0.24% active; AID 1347120;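 also: plate controls were DMSO vehicle for no effect and reference control for full effect; nearly all actives have a fitted effect of over 55% in size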
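Quantitative HTS measuring growth restoration of FUS-toxic yeast. Galactose-induced cells (OD 0.005) were exposed 24hr at 30C to compounds at several concentrations, then absorbance at 600 nm was recorded.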
* = called active by the depositor; i = inactive; ? = inconclusive; · = not tested or not shown; [ ] = dose if it differs, or a comment. Calls follow the shape of the dose curve; as a rule, active = well fitted curve in the direction sought with a large enough effect; inconclusive = small, poorly fitted or top-dose-only effect, or another doubt; inactive = no such curve, though single readings can be large; an effect the other way counts as inactive or inconclusive. Potency is read from the fitted curve at half-maximal effect.

SMILES | aSyn yeast inh | Abeta rescue | TDP43 rescue | FUS suppressor
Cc1c(Cl)cccc1NC(=S)NCCc1ccc(Cl)cc1 | 10% | 10µM* | ? | i
C=CCN(CC=C)c1ccc(/C=C/c2ccnc3ccccc23)cc1 | -29% | · | · | ·
CC1Cc2cc(S(=O)(=O)NCCc3ccc(Cl)cc3)ccc2N1C(=O)C1CCC1 (stereo not given) | · | ? | 18µM* | i
COc1ccc2cc(C3=CCCC3(C)C(=O)O)ccc2c1 (stereo not given) | -38% | i | 3.5µM* | i
CC1=C(C(=O)NCc2cccc(Br)c2)C2(CCCCC2)OC1=O | · | i | 18µM* | i
O=C(c1ccccc1)N(C(=O)c1ccccc1)c1ccccc1 | -10% | i | 4.5µM* | i
COc1ccc(S[C@]2(C(=O)NCCCN(C)C)CC(=O)N[C@@H]2c2ccc(OC)cc2)cc1 | · | · | · | i
CCn1c(/C=C/c2ccccc2F)nc2ccccc2c1=O | -5% | i | 8.9µM* | i
O=S(=O)(c1ccccc1F)N1CCN(c2nc(-c3cccnc3)nc3ccccc23)CC1 | 4% | i | -16% | i
Cc1cccc(NS(=O)(=O)c2ccc3c(c2)CC(C)N3C(=O)C2CCC2)c1C (stereo not given) | · | i | 20µM* | ?
O=C(CSc1nnc(COc2ccccc2)n1Cc1ccco1)Nc1ccc(OCc2ccccc2)cc1 | · | · | · | i
CCCCN(CCCC)C1=C(C(=O)c2ccccc2)N(CC)S(=O)(=O)c2ccccc21 | ? | ? | ? | i
CN(C)c1ccc(/C=N\Nc2ccc([N+](=O)[O-])cc2[N+](=O)[O-])cc1Br | -3% | · | · | ·
Fc1ccc(Cn2cc(C(=S)N3CCOCC3)c3ccccc32)cc1 | -33% | i | ? | i
CCOc1ccc(CCN2C(=S)N([C@@H](Cc3ccccc3)CN3CCCC3CN3C(=S)NC[C@@H]3Cc3ccccc3)C[C@@H]2Cc2ccc(O)cc2)cc1 (stereo not given in full) | -27% | i | -23% | 11µM*
CN(c1ccccc1)c1cc(Br)nc(Br)c1 | 0% | i | 14µM* | i
CC(=O)c1cc(-c2cnn(Cc3ccccc3)c2)c(=O)n2c1CCC2 | · | · | · | i
Cc1ccc(-c2cc(C(=O)NN=Cc3ccc(F)cc3)[nH]n2)cc1C | · | · | · | i
CC(=O)Oc1ccc(-c2nc(-c3ccccc3)no2)cc1 | -68% | · | · | ·
CCOC(=O)c1c(NC(=S)Nc2cccnc2)sc(C)c1C | 6% | i | 13µM* | i
COc1ccc(C(=O)O/N=C(\N)c2ccccn2)cc1 | -53% | i | -1% | i
COc1ccccc1N1CCN(C(=O)c2ccc3c(c2)N(Cc2ccccc2)C(=O)c2ccccc2S3(=O)=O)CC1 | · | i | ? | ?
O=C(Cc1ccccc1)N(Cc1cccnc1)c1nc2ccc(F)cc2s1 | · | i | ? | i
Cc1cc(C2=CC(=O)C[C@H](c3ccc(F)cc3)C2)ccc1F | 8% | i | 22µM* | i
Cn1ncc2c(Nc3cc(C(F)(F)F)ccc3Cl)ncnc21 | · | i | 14µM* | i
SMILES | aSyn yeast inh | Abeta rescue | TDP43 rescue | FUS suppressor
CC1CCCCC1C(=O)N1CCC(Oc2cccnc2)CC1 (stereo not given) | · | · | · | i
COc1ccc(CSc2ncnc3sccc23)cc1F | 2% | i | 13µM* | i
CC(C)c1cc(C(C)C)c(S(=O)(=O)NCC(=O)N2CCN(c3ncccn3)CC2)c(C(C)C)c1 | · | · | · | i
O=C(CCCl)NC1CCCCN(Cc2ccc(OC(F)(F)F)cc2)C1=O (stereo not given) | · | · | · | i
C#CCOC(=O)Nc1cccn(Cc2c(Cl)cccc2Cl)c1=O | -8% | i | 11µM* | i
CC(=O)Oc1ccc(Oc2ccc(-c3noc(C)n3)cc2)cc1 | -13% | i | 11µM* | i
C(=NN=C1c2ccccc2-c2ccccc21)c1c[nH]c2ccccc12 | 21% | i | 13µM* | ·
Cn1c(SCC(=O)NCc2ccco2)nnc1-c1ccc(NC(=O)c2ccccc2)cc1 | 0% | · | · | ·
COCc1cc(C)nc2sc(C(=O)N3CCCCC3)c(N)c12 | -5% | i | -35% | i
CCOc1ccc(-c2noc(-c3ccncc3)n2)cc1OCC | -1% | i | 0% | i
Cc1ccc(NC(=O)Cc2sc(C)nc2-c2ccc(C)cc2)cc1 | 6% | i | -8% | ·
O=C(C[n+]1ccccc1)c1ccc(O)c(O)c1 | -2% | · | · | ·
COc1ccc(C2Nc3cccc4cccc(c34)N2)cc1 | -8% | i | ? | i
COc1ccc(NC(=O)COC(=O)CCCN2C(=O)c3ccccc3C2=O)cc1Cl | 18% | i | 35µM* | ·
CC(C)C[C@H]1COCCS(=O)(=O)N1Cc1cccc(C(F)(F)F)c1 | 0% | i | 14µM* | i
CC(C)c1ccc2oc(-c3ccc(Cl)c(NC(=O)c4cccs4)c3)nc2c1 | -3% | i | 24% | i
NNC(=O)c1cc2cc(Oc3ccccc3)ccc2[nH]1 | 1% | i | 10µM* | i
Cc1cc(N2CCN(C(=O)c3ccoc3)CC2)n2nc(-c3ccccc3)cc2n1 | 0% | i | -7% | i
Nc1cccc2c1C(=O)N(c1ccccc1)C2=O | -17% | i | 35µM* | i
CC(=O)c1sc(Nc2ccc(Oc3ccccc3)cc2)nc1C | -6% | i | 35µM* | i
CN(C)c1ccc(C=Nc2cncc3ccccc23)cc1 | -6% | · | · | ·
Cc1ccccc1C(=O)NC1CCCCN(Cc2cccc(C(F)(F)F)c2)C1=O (stereo not given) | · | · | · | i
COCCCN(C(C)=O)c1nc(-c2ccc(OC)cc2)cs1 | -6% | i | 11µM* | i
O=c1c2cc3cccnc3nc2ncn1CCc1c[nH]c2ccccc12 | · | · | · | i
COc1ccc(-c2nnc3sc(COc4ccccc4)nn23)cc1 | 7% | i | 2.8µM* | i
COC(=O)c1ccccc1NC(=O)c1ccc2c(c1)CC(C)O2 (stereo not given) | 5% | i | 13µM* | i
COc1ccc(N2CCN(C(c3cc4cc(C)ccc4[nH]c3=O)c3nnnn3Cc3ccccc3)CC2)cc1 (stereo not given) | -5% | i | -8% | 8.9µM*
S=c1[nH]nc(Cc2c[nH]c3ccccc23)o1 | -19% | i | -3% | i
CCN1CCCCC(NC(=O)c2ccc(C)cc2)C1=O (stereo not given) | · | · | · | i

Screens: PubChem, National Center for Advancing Translational Sciences (NCATS)
